Hit rate of the full screen: of about 1,400 compounds, about 350 (25%) were called active. Another 2% or so got no clear call; they are omitted. The rule behind the calls is not given here. The list is a sample of the results. Potency and affinity values are given separately.

This is an account of results in PubChem BioAssay AID1224921 (Broad Institute, 2016).

A short description of this test: inhibitors of Clostridioides difficile proliferation – 4-point retest, confirmation (AID 1224921).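 Note: plate controls were DMSO wells for no effect and levofloxacin 16 µg/mL wells for full effect.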 The settings on record: Clostridioides difficile clinical isolate growth, OD600, 24 h, stronger effect = lower value; at 30 µM unless noted.
On to `CO[C@H]1CN(C)C(=O)c2cc(NC(=O)NC(C)C)ccc2OC[C@H](C)N(Cc2ccccn2)C[C@@H]1C`, for which the max activity is -9.04% [at 1.95 µM] (inactive).

As to `C[C@H](CO)N1C[C@H](C)[C@H](CN(C)C(=O)C2CCC2)Oc2ncc(C#Cc3cccc(F)c3)cc2C1=O`, the max activity is 15.1% [at 8 µM] (inactive).

As for `C[C@H](NC(=O)C[C@H]1C=C[C@@H](NC(=O)C2CCC2)[C@H](CO)O1)c1ccccc1`, the max activity was -11.6% (inactive).

With `CNC[C@@H]1Oc2cc(-c3ccccc3F)ccc2S(=O)(=O)N([C@@H](C)CO)C[C@H]1C`, the max activity is 20.5% (inactive).

Consider `O=C(N[C@@H]1C=C[C@@H](CC(=O)N2CCCCC2)O[C@@H]1CO)c1ccc2c(c1)OCO2`, for which the max activity was 15.7% [at 8 µM] (inactive).

Regarding `CO[C@H]1CN(C)C(=O)c2cc(NS(=O)(=O)c3cccc(F)c3)ccc2OC[C@@H](C)N(Cc2cc(F)ccc2F)C[C@@H]1C`, the max activity is 33.9% (inactive).

For the compound `C[C@H]1CN([C@@H](C)CO)S(=O)(=O)c2ccc(C#CCC3CCCC3)cc2O[C@@H]1CN(C)C`, the max activity was -13.1% [at 1.95 µM] (inactive).

With `N#C[C@H]1[C@@H](c2ccc(C3=CCCCC3)cc2)[C@H](CO)N1S(=O)(=O)c1ccccc1`, the max activity is -7.4% [at 1.95 µM] (inactive).

As for `N#C[C@@H]1[C@@H](c2ccc(C#Cc3cccnc3)cc2)[C@@H](CO)N1C(=O)C1CCCCC1`, the max activity is 27.2% (inactive).

Turning to `C[C@@H]1CN([C@H](C)CO)S(=O)(=O)c2ccc(C#CCC3CCCC3)cc2O[C@@H]1CN(C)C`, the max activity was 14.7% [at 8 µM] (inactive).

Regarding `C[C@H](CO)N1C[C@H](C)[C@H](CN(C)C)Oc2cc(C#CCC3CCCC3)ccc2S1(=O)=O`, the max activity was 37% (inactive).

On to `C[C@@H]1CN([C@@H](C)CO)S(=O)(=O)c2ccc(C#CCC3CCCC3)cc2O[C@H]1CN(C)C(=O)CN(C)C`, for which the max activity was -17.9% (inactive).

Regarding `CCC(=O)N(C)C[C@H]1Oc2cc(C#CCC3CCCC3)ccc2S(=O)(=O)N([C@@H](C)CO)C[C@@H]1C`, the max activity is 24.3% (inactive).

Consider `CO[C@H]1CN(C)C(=O)c2cc(NC(=O)NC(C)C)ccc2OC[C@@H](C)N(C)C[C@H]1C`, for which the max activity is 4.11% (inactive).

Turning to `O=C(CN1CCOCC1)NCC[C@H]1CC[C@H](NC(=O)Cc2ccccn2)[C@@H](CO)O1`, the max activity is -9.14% [at 0.5 µM] (inactive).

As to `CCCNC(=O)Nc1ccc2c(c1)C(=O)N(C)C[C@H](OC)[C@@H](C)CN(C)[C@H](C)CO2`, the max activity is -9.08% [at 8 µM] (inactive).

As to `CC(=O)N(C)C[C@H]1Oc2cc(C#CC3CCCCC3)ccc2S(=O)(=O)N([C@H](C)CO)C[C@H]1C`, the max activity is 12.6% [at 8 µM] (inactive).

For the compound `C[C@H](CO)N1C[C@H](C)[C@@H](CN(C)C)Oc2cc(C#CCC3CCCC3)ccc2S1(=O)=O`, the max activity is 7% [at 7.5 µM] (inactive).

As for `C[C@@H]1CN([C@H](C)CO)S(=O)(=O)c2ccc(C#CC3CCCC3)cc2O[C@H]1CN(C)C`, the max activity was 49.4% (inactive).

In the case of `C[C@H]1CN([C@@H](C)CO)S(=O)(=O)c2ccc(C#CCC3CCCC3)cc2O[C@H]1CN(C)C`, the max activity is 10.1% [at 8 µM] (inactive).

As to `O=C(Nc1cc(F)ccc1F)N[C@@H]1CC[C@H](CC(=O)N2CCc3ccccc3C2)O[C@H]1CO`, the max activity is 38.5% (inactive).

As to `O=C(N[C@H]1C=C[C@H](CC(=O)N2CCOCC2)O[C@H]1CO)c1cccc(F)c1`, the max activity is -11.2% [at 1.95 µM] (inactive).

In the case of `CO[C@@H]1CN(C)C(=O)c2ccc(NC(=O)c3ccc(F)cc3)cc2OC[C@@H](C)N(C(=O)CN(C)C)C[C@@H]1C`, the max activity is -12.8% [at 1.95 µM] (inactive).

Turning to `C[C@H]1CN([C@@H](C)CO)S(=O)(=O)c2ccc(C3=CCCCC3)cc2O[C@@H]1CN(C)Cc1ccncc1`, the max activity is 42.8% (inactive).

Regarding `CO[C@H]1CN(C)C(=O)c2ccc(NC(=O)c3nc4ccccc4s3)cc2OC[C@@H](C)N(Cc2cccnc2)C[C@@H]1C`, the max activity is 23.4% (inactive).

Take `COCCNC(=O)C[C@H]1C[C@H]2c3cc(NC(=O)Nc4ccc(C(F)(F)F)cc4)ccc3O[C@H]2[C@H](CO)O1`: the max activity is -7.9% [at 1.95 µM] (inactive).

`COCCNC(=O)C[C@H]1C[C@H]2c3cc(NC(=O)Nc4ccc(C(F)(F)F)cc4)ccc3O[C@H]2[C@@H](CO)O1`: the max activity was -9.02% (inactive).

On to `O=C(C[C@H]1C[C@@H]2c3cc(NC(=O)Nc4ccc(C(F)(F)F)cc4)ccc3O[C@@H]2[C@@H](CO)O1)NCC1CC1`, for which the max activity is 14.9% (inactive).

On to `COCCNC(=O)C[C@@H]1C[C@@H]2c3cc(NC(=O)Nc4ccc(C(F)(F)F)cc4)ccc3O[C@@H]2[C@H](CO)O1`, for which the max activity is 9.41% (inactive).

`O=C(C[C@H]1C[C@H]2c3cc(NC(=O)Nc4ccc(C(F)(F)F)cc4)ccc3O[C@H]2[C@H](CO)O1)NCC1CC1`: the max activity was -13.1% [at 1.95 µM] (inactive).

Regarding `O=C(C[C@H]1C[C@H]2c3cc(NC(=O)Nc4ccc(C(F)(F)F)cc4)ccc3O[C@H]2[C@@H](CO)O1)NCC1CC1`, the max activity is -16.4% [at 0.5 µM] (inactive).

On to `CC(C)(C)[S@](=O)N1Cc2cc(C(=O)NCc3ccc4c(c3)OCO4)nc(-c3cccc(-c4cccnc4)c3)c2[C@@H]1CCO`, for which the max activity is 32.4% [at 35 µM] (inactive).

On to `O=C(C[C@@H]1C=C[C@@H](NC(=O)CCN2CCCCC2)[C@H](CO)O1)Nc1ccc(-c2ccccc2)cc1`, for which the max activity is 21.5% (inactive).

As for `CC(C)c1cn(CC[C@@H]2CC[C@H](NS(=O)(=O)c3ccc(F)cc3)[C@H](CO)O2)nn1`, the max activity was -12.5% (inactive).

As for `N#C[C@@H]1[C@H](c2ccccc2)[C@H](CO)N1S(=O)(=O)c1ccc(-c2ccccc2)cc1`, the max activity is 15.3% (inactive).

`C[C@@H]1CN([C@@H](C)CO)C(=O)c2cc(C3=CCCCC3)cnc2O[C@@H]1CN(C)C(=O)c1cccc(F)c1`: the max activity is 24.7% (inactive).

In the case of `C[C@H](NC(=O)C[C@@H]1C[C@@H]2c3cc(NC(=O)CC4CC4)ccc3O[C@@H]2[C@H](CO)O1)c1ccccc1`, the max activity was 8.12% [at 35 µM] (inactive).

For the compound `O=C(C[C@H]1C[C@H]2c3cc(NC(=O)Nc4ccc(C(F)(F)F)cc4)ccc3O[C@H]2[C@@H](CO)O1)NCc1ccc(Cl)cc1`, the max activity was -6.14% [at 7.5 µM] (inactive).
